Source: the supplement of paper PMC3334620
Whole data set: some 33,000 sequences, median “E-score (-0.5 to 0.5)” near -8e-05, cut for the highest 2% near 0.23. Only a selection was taken, and the highest values are over-represented in it overall.

What follows are sequences tested against T1, Nrg2 (UniProt P38082) (assay: PBM E-score (8-mer binding enrichment) (E-score (-0.5 to 0.5)); higher = stronger / more preferred TF binding). Details: protein concentration: 100 nM; construct: GST-full length.
T1 sequence: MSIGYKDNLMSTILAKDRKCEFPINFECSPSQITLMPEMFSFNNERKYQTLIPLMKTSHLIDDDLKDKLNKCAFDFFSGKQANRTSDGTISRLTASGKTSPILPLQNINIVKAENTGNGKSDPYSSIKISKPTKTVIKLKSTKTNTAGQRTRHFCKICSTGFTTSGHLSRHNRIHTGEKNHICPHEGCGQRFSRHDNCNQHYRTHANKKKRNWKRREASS
Experimental: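 Universal 'all 10-mer' protein binding microarrays (Agilent AMADID 015681) probed with GST-tagged S. cerevisiae TFs (full-length or DBD) made by in vitro transcription/translation (PURExpress), about 100-200 nM. Bound TF was detected with fluorescent anti-GST. Each ungapped 8-mer (which stands for itself and its reverse complement) is scored by the PBM enrichment score (E-score), a modified Wilcoxon-Mann-Whitney statistic from -0.5 to +0.5, computed with the Universal PBM Analysis Suite. Scale: above 0.35 generally sequence-specific binding.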

In order of falling “PBM E-score” value:
1. TCGGAACA  0.313
2. AATAATAT  0.283
3. GATTTCGC  0.281
4. ACTAATCG  0.278
5. GACAAAAC  0.274
6. AACAATAT  0.266
7. AACAATAA  0.26
8. CATGGCCG  0.258
9. AGGGTACT  0.255
10. ATATCGAC  0.255
11. TAAAATGA  0.254
12. AACACTAT  0.252
13. GGAAATGA  0.25
14. AGTAATAG  0.247
15. AATTTCGC  0.244
16. AACAATCC  0.241
17. GACAATAC  0.232
18. CGCAATAC  0.231
19. GACAATAA  0.218
20. ACCAATAT  0.213
21. CGCAATAA  0.211
22. AACAATAC  0.202
23. CATTTCGC  0.184
24. AGGGTACA  0.181
25. GCCGAGGC  0.177
26. CACAATAC  0.173
27. CCTAATCG  0.16
28. ATTTGCTC  0.156
29. GACAAGAC  0.154
30. AACACTAG  0.152
31. ACAGAATA  0.148
32. TGATAGCA  0.14
33. TCCGTGCA  0.134
34. ATTTTCGC  0.131
35. CGAAATGA  0.127
36. TCTCTTAA  0.123
37. AGCAATAC  0.12
38. CAGGCCTG  0.115
39. AATAATAA  0.0987
40. AACAATCT  0.0946
41. GACAAAAA  0.0692
42. AATACTGC  0.068
43. TGAGGACA  0.0644
44. AATAATAG  0.0626
45. GCCTGGTA  0.0618
46. AGGGTACC  0.0534
47. AGGTTCAG  0.0524
48. AACACTAC  0.0505
49. AGCAATAT  0.0474
50. AATTTCGA  0.0453
51. GGACCACC  0.0365
52. ACGGAACA  0.0339
53. GATACACC  0.0324
54. CTAAATGA  0.0289
55. AGTGAATC  0.0226
56. CTTACTAA  0.0213
57. CCACCAGA  0.0154
58. AAAAATGA  0.0139
59. GATTTCGA  0.00717
60. ACTAATCT  0.00502
61. CGTAATAG  -0.00104
62. ATAGGTTA  -0.00463
63. GAAAATGA  -0.0055
64. CAAACCAC  -0.00637
65. ACTCCAGC  -0.0193
66. CCGGAACA  -0.0209
67. AGTAATAC  -0.0266
68. CGAACGGC  -0.0328
69. AGGTTTCC  -0.0376
70. ACTGGCCT  -0.0393
71. AACAATCG  -0.0412
72. CATGGCCA  -0.042
73. ACTCTTTA  -0.0446
74. GGTCTACA  -0.0592
75. GAGTAGGC  -0.0622
76. CATGGCCC  -0.066
77. ACAGCTGC  -0.0727
78. ACCCTTCT  -0.104
79. GTAGTCTA  -0.118
80. CGGCCATA  -0.123
81. AACAATAG  -0.124
82. AGTCAGTC  -0.127
83. CCCGGAGA  -0.138
84. CTACGTTC  -0.178
85. CCGGAGCC  -0.189
86. CATTAAGA  -0.214
